# Records with an inconclusive call do not appear. Entries that show only a call come without a potency. Calls of active or inactive are those of the source. Calls come from the whole dose curve; as a rule, active = well fitted curve in the direction sought with a large enough effect; inconclusive = small, poorly fitted or top-dose-only effect, or another doubt; inactive = no such curve, though single readings can be large or run the other way.
# Experiment: Secondary Assay for Inhibitors of Human Cdc-like kinase 4 (Clk4): HEK-293 Cell Viability Assay;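 note: cytotoxic hits lower the ATP light signal so activity reflects loss of viability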
# Details: HEK-293 viability, ATP luminescence (CellTiter-Glo), 24/48 h; series mostly up to 46.1 µM
# Description: NIH Molecular Libraries Probe Production Centers Network [MLPCN] NIH Chemical Genomics Center [NCGC] MLPCN Grant: 1R03MH084827-01 Assay Submitter (PI): Tom Misteli NCGC Assay Overview: Cytotoxicity of the active compounds in the Clk4 screens was assessed using the CellTiter-Glo Luminescent Cell Viability Assay kit (Promega, USA) in the HEK-293 (ATCC) cell line. CellTiter-Glo measures the intracellular ATP present in metabolically active cells using Ultra-Glo as the luciferase to detect ATP levels. In brief, the luciferase in the buffer catalyzes the oxidation of luciferin to oxyluciferin and light which is dependent on ATP. […] Wells treated with various concentrations of cycloheximide (Sigma) and DMSO, and wells with media alone were used as positive and negative controls, respectively. […] [1] http://www.promega.com/tbs/tb288/tb288.pdf
# NCGC Assay Protocol Summary: HEK-293 cells were grown in a flask up to 80% confluence. Cells were trypsinized, washed, and resuspended in MEM Eagle + 10% FBS + 1% pen-strep media at a concentration of 120 cells/uL. Five uL/well of cell solution was dispensed into a 1536-well assay plates (Greiner, solid white medium-binding plates) with Aurora Discovery BioRAPTR Flying Reagent Dispenser (FRD; Beckton-Dickenson). Cells were pre-incubated at 37 degree Celsius, 5% CO2 for four hours. Compound and control solutions (23nL) were then transferred to the assay plate using the Kalypsys 1536-pin tool. Assay plates were re- incubated at 37 degree Celsius, 5% CO2. After 24 or 48 hours, five uL of CellTiter Glo detection reagent was added. Luminescence signal was read with Perkin Elmer ViewLux plate reader after 30 min room temperature incubation.
# Potency is the fitted concentration of half-maximal effect.
row,SMILES,Potency
1,CN1CCN(c2ncc3nc(-c4cn(C)c5ccccc45)c(=O)n(Cc4cccs4)c3n2)CC1,8.88 µM (active)
2,c1nc(NCc2ccc3c(c2)OCO3)c2cc(-c3ccc4c(c3)OCCO4)ccc2n1,inactive
3,c1coc(CCNc2ncnc3ccc(-c4ccc5c(c4)OCO5)cc23)c1,inactive
4,CCOC(=O)c1ccc(-c2ccc3ncnc(NCc4cccs4)c3c2)o1,inactive
5,CCOC(=O)c1ccc(-c2ccc3ncnc(NCCc4cnc[nH]4)c3c2)o1,inactive
6,c1nc(NCC2CCOC2)c2cc(-c3ccc4c(c3)OCO4)ccc2n1 (stereo not given),inactive
7,CCOC(=O)c1ccoc1-c1ccc2ncnc(NCCc3cnc[nH]3)c2c1,inactive
8,CC(C)(C)CNc1ncnc2ccc(-c3ccc4c(c3)OCO4)cc12,inactive
9,CC(O)c1ccc(-c2ccc3ncnc(N4CCOCC4)c3c2)o1 (stereo not given),inactive
10,Clc1ccccc1-c1ccc2ncnc(NCc3ccc4c(c3)OCO4)c2c1,inactive
11,Cc1cccc(CNc2ncnc3ccc(-c4ccc5c(ccn5C)c4)cc23)c1,inactive
12,Cc1csc(CNc2ncnc3ccc(-c4ccc5c(c4)OCO5)cc23)c1,inactive
13,Cc1ccc(CN(C)c2ncnc3ccc(-c4ccc(CO)n4C)cc23)o1,inactive
14,Cc1csc(CNc2ncnc3ccc(-c4ccc5c(c4)OCCO5)cc23)c1,inactive
15,Cc1ccc(CNc2ncnc3cc(-c4ccc5c(c4)OCO5)ccc23)o1,inactive
16,CCNC(=O)c1ccc(-c2ccc3ncnc(NCc4nccs4)c3c2)o1,inactive
17,Cc1nc(C)c(-c2ccc3ncnc(NCCc4cnc[nH]4)c3c2)s1,inactive
18,O=C(O)c1ccc(-c2ccc3ncnc(NCC4CCCO4)c3c2)o1 (stereo not given),inactive
19,CC(=O)c1ccc(-c2ccc3ncnc(NCc4ccc(C)o4)c3c2)o1,inactive
20,c1cncc(-c2ccc3ncnc(NCc4ccc5c(c4)OCO5)c3c2)c1,inactive

row,SMILES,Potency
1,COc1cccc(-c2ccc3ncnc(NCc4cccs4)c3c2)c1,inactive
2,c1csc(CNc2ncnc3ccc(-c4ccc5c(c4)OCCO5)cc23)c1,inactive
3,Cc1csc(CNc2ncnc3ccc(-c4ccc5c(c4)OCO5)cc23)n1,inactive
4,c1csc(CNc2ncnc3ccc(-c4ccc5c(c4)OCO5)cc23)c1,inactive
5,c1csc(CCNc2ncnc3ccc(-c4ccc5c(c4)OCO5)cc23)c1,inactive
6,COc1cccc(-c2ccc3ncnc(NCc4cc(C)cs4)c3c2)c1,inactive
7,Fc1cccc(CNc2ncnc3ccc(-c4cccc(Cl)c4)cc23)c1,inactive
8,Cc1ccc(CNc2ncnc3ccc(-c4ccoc4)cc23)o1,inactive
9,c1cncc(CNc2ncnc3ccc(-c4ccc5c(c4)OCCO5)cc23)c1,inactive
10,CCOC(=O)c1ccc(-c2ccc3ncnc(NCc4ccc(C)o4)c3c2)o1,inactive
11,Cc1nc(C)c(-c2ccc3ncnc(NCc4ncc[nH]4)c3c2)s1,inactive
12,CCOC(=O)c1ccoc1-c1ccc2ncnc(NCc3ccc(C)o3)c2c1,inactive
13,CN(CC1CCCCO1)c1ncnc2ccc(-c3ccc4c(c3)OCO4)cc12 (stereo not given),inactive
14,Cc1csc(CNc2ncnc3cc(-c4ccc5c(c4)OCO5)ccc23)n1,inactive
15,CN(Cc1ccco1)c1ncnc2ccc(-c3ccoc3)cc12,inactive
16,c1nc(NCc2ccoc2)c2cc(-c3ccc4c(c3)OCO4)ccc2n1,inactive
17,Cc1cccc(-c2ccc3ncnc(NCc4cccc(F)c4)c3c2)c1,inactive
18,c1nc(N2CCOCC2)c2cc(-c3ccc4c(c3)OCO4)ccc2n1,inactive
19,CCCN(Cc1cccs1)c1ncnc2ccc(-c3ccc4c(c3)OCO4)cc12,inactive
20,c1cncc(CNc2ncnc3ccc(-c4ccc5c(c4)OCO5)cc23)c1,inactive

# From PubChem BioAssay AID504534 (National Center for Advancing Translational Sciences (NCATS), 2011)
